Source: the supplement of paper PMC10849652
Targets with a hit are over-represented here; the source holds about 8,800 in all. About 0.5% of all pairs of compound and target were hits.

Key:
Experiment in all cases: log2 fold change, soluble protein after heating vs DMSO (PISA); higher = thermal stabilisation; K562 lysate, 10 uM; active = over 0.2 and 3.5 SD of the protein, either way, in both replicates (recomputed)
alvocidib = compound: CN1CC[C@H](c2c(O)cc(O)c3c(=O)cc(-c4ccccc4Cl)oc23)[C@H](O)C1 [alvocidib]
How it was run: (§1)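 K562 pellets were dounce-homogenised in PBS pH 7.4 with 1 mM MgCl2, and the crude extract at 1 mg/mL protein was treated with 10 μM compound for 30 min. Aliquots were heated for 3 min across 48°C-58°C, pooled, and brought to 0.5% NP-40 at 4°C; soluble protein was the supernatant after 21,000xg for 90 min. Soluble protein was quantified by TMTpro 16plex LC-MS/MS with channel sums equalised, and reported as log2 fold change in thermal stability against DMSO controls, with values from duplicates.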

Tubastatin A = compound: CN1CCc2c(c3ccccc3n2Cc2ccc(C(=O)NO)cc2)C1 [Tubastatin A]
How it was run: as §1

[1] = compound: CNC(=O)C1=CC=CC=C1NC2=NC(=NC=C2Cl)NC3=C(C=C(C=C3)N4CCOCC4)OC
How it was run: as §1

defactinib = compound: CNC(=O)c1ccc(Nc2ncc(C(F)(F)F)c(NCc3nccnc3N(C)S(C)(=O)=O)n2)cc1 [defactinib]
How it was run: as §1

[2] = compound: CNc1nc(-c2ccc3c(N)n[nH]c3c2)cc(N2C[C@@H](C(=O)NC3CCCCC3)CC[C@H]2C)n1
How it was run: as §1

encorafenib = compound: COC(=O)N[C@@H](C)CNc1nccc(-c2cn(C(C)C)nc2-c2cc(Cl)cc(NS(C)(=O)=O)c2F)n1 [encorafenib]
How it was run: as §1

[3] = compound: COC(=O)[C@H](CCSC)NC(=O)C1=C(C=C(C=C1)NC[C@H](CS)N)C2=CC=CC=C2
How it was run: as §1

alisertib = compound: COc1cc(Nc2ncc3c(n2)-c2ccc(Cl)cc2C(c2c(F)cccc2OC)=NC3)ccc1C(=O)O [alisertib]
How it was run: as §1

[4] = compound: COc1cc2nc(-c3cc(F)ccc3O)nc(N[C@@H]3CNC[C@H]3C(C)(C)O)c2cc1OC
How it was run: as §1

gefitinib = compound: COc1cc2ncnc(Nc3ccc(F)c(Cl)c3)c2cc1OCCCN1CCOCC1 [gefitinib]
How it was run: as §1

lapatinib = compound: CS(=O)(=O)CCNCc1ccc(-c2ccc3ncnc(Nc4ccc(OCc5cccc(F)c5)c(Cl)c4)c3c2)o1 [lapatinib]
How it was run: as §1

pictilisib = compound: CS(=O)(=O)N1CCN(Cc2cc3nc(-c4cccc5[nH]ncc45)nc(N4CCOCC4)c3s2)CC1 [pictilisib]
How it was run: as §1

crizotinib = compound: C[C@@H](Oc1cc(-c2cnn(C3CCNCC3)c2)cnc1N)c1c(Cl)ccc(F)c1Cl [crizotinib]
How it was run: as §1

[5] = compound: C[C@H](C1=CC=C(C=C1)C(=O)NC2=C3C=CNC3=NC=C2)N
How it was run: as §1

duvelisib = compound: C[C@H](Nc1ncnc2nc[nH]c12)c1cc2cccc(Cl)c2c(=O)n1-c1ccccc1 [duvelisib]
How it was run: as §1

gandotinib = compound: Cc1cc(Nc2cc(CN3CCOCC3)c3nc(C)c(Cc4ccc(Cl)cc4F)n3n2)n[nH]1 [gandotinib]
How it was run: as §1

tozasertib = compound: Cc1cc(Nc2cc(N3CCN(C)CC3)nc(Sc3ccc(NC(=O)C4CC4)cc3)n2)n[nH]1 [tozasertib]
How it was run: as §1

doramapimod = compound: Cc1ccc(-n2nc(C(C)(C)C)cc2NC(=O)Nc2ccc(OCCN3CCOCC3)c3ccccc23)cc1 [doramapimod]
How it was run: as §1

bafetinib = compound: Cc1ccc(NC(=O)c2ccc(CN3CC[C@H](N(C)C)C3)c(C(F)(F)F)c2)cc1Nc1nccc(-c2cncnc2)n1 [bafetinib]
How it was run: as §1

[6] = compound: Cc1cccc(CC(=O)N2CCc3c2ccc(-c2cn(C)c4ncnc(N)c24)c3F)n1
How it was run: as §1

Measured: log2 fold change

ANXA2 isoform 2 (UniProt P07355)
UniProt P07355, sequence (P07355 whole entry, looked up): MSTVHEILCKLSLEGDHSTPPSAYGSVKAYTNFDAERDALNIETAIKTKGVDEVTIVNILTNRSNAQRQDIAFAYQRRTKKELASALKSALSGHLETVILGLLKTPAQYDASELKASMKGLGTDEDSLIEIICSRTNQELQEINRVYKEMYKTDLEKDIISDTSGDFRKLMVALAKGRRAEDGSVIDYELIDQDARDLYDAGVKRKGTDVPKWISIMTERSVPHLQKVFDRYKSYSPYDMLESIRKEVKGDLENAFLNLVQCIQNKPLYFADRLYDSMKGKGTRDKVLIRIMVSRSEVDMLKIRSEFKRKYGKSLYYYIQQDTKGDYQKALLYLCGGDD
inactive: alvocidib 0.012 | Tubastatin A 0.013 | [1] -0.012 | defactinib -0.011 | [2] -0.026 | encorafenib -0.03 | [3] -0.007 | alisertib 0.002 | [4] 0.003 | gefitinib -0.009 | lapatinib 0.009 | pictilisib -0.005 | crizotinib 0.029 | [5] 0.017 | duvelisib -0.028 | gandotinib 0.008 | tozasertib -0.001 | doramapimod -0.024 | bafetinib 0.065 | [6] -0.041

ADAR isoform 4 (UniProt P55265)
UniProt P55265, sequence (P55265 whole entry, looked up): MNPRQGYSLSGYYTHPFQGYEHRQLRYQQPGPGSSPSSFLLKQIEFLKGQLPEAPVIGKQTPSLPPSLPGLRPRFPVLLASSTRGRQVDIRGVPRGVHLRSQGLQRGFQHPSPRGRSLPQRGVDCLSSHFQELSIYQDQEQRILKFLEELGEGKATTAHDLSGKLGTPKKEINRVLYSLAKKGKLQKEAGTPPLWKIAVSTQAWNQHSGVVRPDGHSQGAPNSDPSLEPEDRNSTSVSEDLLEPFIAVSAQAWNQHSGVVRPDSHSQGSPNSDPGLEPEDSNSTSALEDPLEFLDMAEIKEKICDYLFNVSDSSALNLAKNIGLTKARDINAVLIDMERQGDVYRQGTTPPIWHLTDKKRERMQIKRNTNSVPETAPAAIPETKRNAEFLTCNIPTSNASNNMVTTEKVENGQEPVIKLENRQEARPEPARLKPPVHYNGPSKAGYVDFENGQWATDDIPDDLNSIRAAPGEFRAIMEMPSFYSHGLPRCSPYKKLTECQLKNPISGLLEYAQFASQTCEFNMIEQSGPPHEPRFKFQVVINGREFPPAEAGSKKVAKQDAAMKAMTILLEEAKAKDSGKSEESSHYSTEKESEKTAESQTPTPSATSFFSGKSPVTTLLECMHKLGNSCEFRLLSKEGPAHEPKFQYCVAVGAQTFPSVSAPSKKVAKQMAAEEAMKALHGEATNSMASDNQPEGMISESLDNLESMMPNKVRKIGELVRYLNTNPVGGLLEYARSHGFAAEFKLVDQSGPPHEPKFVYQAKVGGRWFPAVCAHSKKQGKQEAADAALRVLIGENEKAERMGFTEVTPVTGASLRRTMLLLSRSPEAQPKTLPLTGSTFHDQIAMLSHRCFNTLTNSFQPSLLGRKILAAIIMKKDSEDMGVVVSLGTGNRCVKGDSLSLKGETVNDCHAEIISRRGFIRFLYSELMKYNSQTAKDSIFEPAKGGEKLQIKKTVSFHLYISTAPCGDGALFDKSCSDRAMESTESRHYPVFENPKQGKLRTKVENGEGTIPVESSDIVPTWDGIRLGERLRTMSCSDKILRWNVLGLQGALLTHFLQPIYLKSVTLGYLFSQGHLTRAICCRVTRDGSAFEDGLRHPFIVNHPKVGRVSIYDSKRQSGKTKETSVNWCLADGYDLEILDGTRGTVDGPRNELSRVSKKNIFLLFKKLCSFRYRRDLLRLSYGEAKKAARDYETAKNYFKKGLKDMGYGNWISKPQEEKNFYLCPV
inactive: alvocidib -0.004 | Tubastatin A -0.167 | [1] 0.012 | defactinib 0.054 | [2] -0.001 | encorafenib 0.052 | [3] -0.041 | alisertib 0.045 | [4] 0.013 | gefitinib 0.02 | lapatinib 0.023 | pictilisib -0.135 | crizotinib 0 | [5] 0.01 | duvelisib 0.016 | gandotinib -0.038 | tozasertib 0.016 | doramapimod 0.069 | bafetinib -0.16 | [6] 0.028

ARAP1 (UniProt Q96P48)
inactive: alvocidib -0.027 | Tubastatin A -0.135 | [1] 0.033 | defactinib 0.075 | [2] 0.017 | encorafenib 0.06 | [3] 0.078 | alisertib 0.015 | [4] 0.003 | gefitinib 0.041 | lapatinib -0.022 | pictilisib -0.046 | crizotinib -0.065 | [5] -0.03 | duvelisib -0.002 | gandotinib 0.014 | tozasertib -0.005 | doramapimod 0.063 | bafetinib -0.016 | [6] 0.034

AGPS (UniProt O00116)
inactive: alvocidib -0.011 | Tubastatin A 0.039 | [1] -0.046 | defactinib -0.003 | [2] 0.011 | encorafenib -0.005 | [3] -0.125 | alisertib 0.035 | [4] -0.03 | gefitinib -0.002 | lapatinib -0.017 | pictilisib -0.049 | crizotinib -0.02 | [5] -0.033 | duvelisib -0.011 | gandotinib 0.019 | tozasertib 0.015 | doramapimod 0.025 | bafetinib 0.002 | [6] 0.083

ARFGAP1 (UniProt Q8N6T3)
inactive: alvocidib -0.001 | Tubastatin A -0.008 | [1] 0.105 | defactinib 0.115 | [2] 0.025 | encorafenib 0.355 | [3] -0.054 | alisertib 0.245 | [4] 0.097 | gefitinib 0.209 | lapatinib 0.002 | pictilisib 0.175 | crizotinib 0.031 | [5] -0.077 | duvelisib -0.054 | tozasertib -0.011 | doramapimod 0.202 | bafetinib -0.157 | [6] 0.202
active: gandotinib 1.08

ACACB (UniProt O00763)
UniProt O00763, sequence (O00763 whole entry, looked up): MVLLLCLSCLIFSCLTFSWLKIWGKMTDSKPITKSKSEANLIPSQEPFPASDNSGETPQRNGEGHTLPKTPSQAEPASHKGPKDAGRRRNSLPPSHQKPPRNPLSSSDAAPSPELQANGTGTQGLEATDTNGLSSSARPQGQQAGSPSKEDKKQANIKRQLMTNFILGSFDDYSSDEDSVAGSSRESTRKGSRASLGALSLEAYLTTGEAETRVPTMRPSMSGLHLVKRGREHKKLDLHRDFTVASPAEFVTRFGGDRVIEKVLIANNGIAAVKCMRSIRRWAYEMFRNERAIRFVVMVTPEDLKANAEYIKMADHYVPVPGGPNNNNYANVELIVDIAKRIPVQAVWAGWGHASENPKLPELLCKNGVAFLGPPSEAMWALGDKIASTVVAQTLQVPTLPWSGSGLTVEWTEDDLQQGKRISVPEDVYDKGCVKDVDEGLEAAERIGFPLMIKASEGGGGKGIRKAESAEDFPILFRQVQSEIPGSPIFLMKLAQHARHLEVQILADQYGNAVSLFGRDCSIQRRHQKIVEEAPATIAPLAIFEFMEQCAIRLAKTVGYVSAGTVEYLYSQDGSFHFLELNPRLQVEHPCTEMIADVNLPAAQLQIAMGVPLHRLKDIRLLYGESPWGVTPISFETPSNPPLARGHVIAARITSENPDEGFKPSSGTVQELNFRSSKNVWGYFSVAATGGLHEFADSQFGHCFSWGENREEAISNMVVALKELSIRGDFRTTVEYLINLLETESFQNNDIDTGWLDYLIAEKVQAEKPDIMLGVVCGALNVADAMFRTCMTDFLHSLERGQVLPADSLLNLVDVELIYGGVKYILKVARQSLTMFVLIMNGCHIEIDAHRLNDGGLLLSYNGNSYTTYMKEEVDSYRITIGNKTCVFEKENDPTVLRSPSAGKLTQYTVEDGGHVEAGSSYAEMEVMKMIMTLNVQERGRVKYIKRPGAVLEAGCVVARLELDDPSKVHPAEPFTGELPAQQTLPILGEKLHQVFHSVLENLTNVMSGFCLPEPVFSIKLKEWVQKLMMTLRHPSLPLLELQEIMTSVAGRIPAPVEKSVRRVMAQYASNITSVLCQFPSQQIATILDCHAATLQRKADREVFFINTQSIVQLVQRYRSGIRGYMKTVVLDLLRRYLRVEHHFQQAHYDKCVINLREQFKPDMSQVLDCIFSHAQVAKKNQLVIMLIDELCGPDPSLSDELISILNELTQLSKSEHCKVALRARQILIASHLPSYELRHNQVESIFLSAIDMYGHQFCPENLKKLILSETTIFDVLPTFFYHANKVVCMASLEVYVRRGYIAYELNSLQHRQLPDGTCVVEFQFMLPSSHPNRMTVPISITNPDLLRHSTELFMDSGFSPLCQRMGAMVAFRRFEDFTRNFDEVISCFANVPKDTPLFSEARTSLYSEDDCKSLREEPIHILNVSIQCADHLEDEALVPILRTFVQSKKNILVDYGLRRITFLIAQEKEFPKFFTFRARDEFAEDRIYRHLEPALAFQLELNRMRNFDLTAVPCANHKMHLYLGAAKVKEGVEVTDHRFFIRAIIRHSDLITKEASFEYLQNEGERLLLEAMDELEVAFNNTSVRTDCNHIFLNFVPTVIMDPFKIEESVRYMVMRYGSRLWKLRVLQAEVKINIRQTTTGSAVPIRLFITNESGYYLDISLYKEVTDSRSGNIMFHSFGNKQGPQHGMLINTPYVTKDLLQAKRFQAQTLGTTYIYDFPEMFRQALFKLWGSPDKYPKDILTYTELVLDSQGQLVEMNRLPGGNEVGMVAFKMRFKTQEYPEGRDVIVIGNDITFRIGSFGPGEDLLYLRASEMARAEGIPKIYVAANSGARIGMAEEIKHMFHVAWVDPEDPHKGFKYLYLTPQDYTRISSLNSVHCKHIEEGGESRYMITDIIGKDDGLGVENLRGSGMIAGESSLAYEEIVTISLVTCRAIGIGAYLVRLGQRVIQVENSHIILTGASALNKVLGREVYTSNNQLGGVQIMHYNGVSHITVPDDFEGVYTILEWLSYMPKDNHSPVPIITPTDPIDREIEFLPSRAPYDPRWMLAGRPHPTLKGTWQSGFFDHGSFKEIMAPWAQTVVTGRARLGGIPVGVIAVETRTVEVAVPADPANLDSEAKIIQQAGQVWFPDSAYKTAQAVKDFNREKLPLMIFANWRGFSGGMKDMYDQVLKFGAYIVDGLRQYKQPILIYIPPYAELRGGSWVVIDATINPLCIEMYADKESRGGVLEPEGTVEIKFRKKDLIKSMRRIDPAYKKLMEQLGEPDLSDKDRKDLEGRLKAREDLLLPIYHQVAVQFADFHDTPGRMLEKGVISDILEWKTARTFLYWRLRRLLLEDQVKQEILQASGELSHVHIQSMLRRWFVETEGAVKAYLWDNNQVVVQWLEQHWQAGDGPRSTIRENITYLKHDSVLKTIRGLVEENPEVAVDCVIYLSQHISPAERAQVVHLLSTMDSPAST
inactive: alvocidib -0.04 | Tubastatin A -0.153 | [1] 0.007 | defactinib 0.019 | [2] -0.043 | encorafenib 0.127 | [3] -0.156 | alisertib 0.016 | [4] 0.006 | gefitinib 0.006 | lapatinib -0.032 | pictilisib -0.029 | crizotinib -0.103 | [5] -0.113 | duvelisib 0.032 | gandotinib 0.021 | tozasertib 0.072 | doramapimod 0.054 | bafetinib -0.113 | [6] 0.165

ARL1 (UniProt P40616)
inactive: alvocidib -0.017 | Tubastatin A -0.025 | [1] 0.079 | defactinib 0.001 | [2] 0.088 | encorafenib 0.111 | alisertib 0.081 | [4] 0.053 | gefitinib 0.057 | lapatinib 0.001 | pictilisib 0.051 | crizotinib -0.028 | [5] -0.056 | duvelisib 0.001 | gandotinib 0.159 | tozasertib 0.004 | bafetinib -0.027 | [6] 0.096
active: [3] -0.293 | doramapimod 0.228

ARMC6 (UniProt Q6NXE6)
inactive: alvocidib 0 | Tubastatin A -0.171 | [1] 0 | defactinib -0.003 | [2] -0.103 | encorafenib 0.037 | alisertib 0.005 | [4] -0.014 | gefitinib 0.041 | lapatinib 0 | pictilisib -0.015 | crizotinib -0.022 | [5] 0.012 | duvelisib -0.027 | gandotinib -0.067 | tozasertib 0.024 | doramapimod 0 | bafetinib -0.016 | [6] -0.009
active: [3] 0.234

ALDH1B1 (UniProt P30837)
active: [1] 0.233
inactive: alvocidib 0.168 | Tubastatin A 0.01 | defactinib -0.029 | [2] 0.007 | encorafenib -0.008 | [3] 0.127 | alisertib -0.002 | [4] 0.006 | gefitinib -0.026 | lapatinib -0.012 | pictilisib 0.008 | crizotinib -0.007 | [5] -0.024 | duvelisib 0.058 | gandotinib 0.052 | tozasertib 0.021 | doramapimod -0.017 | bafetinib -0.049 | [6] -0.041

ANKRD54 (UniProt Q6NXT1)
UniProt Q6NXT1, sequence (Q6NXT1 whole entry, looked up): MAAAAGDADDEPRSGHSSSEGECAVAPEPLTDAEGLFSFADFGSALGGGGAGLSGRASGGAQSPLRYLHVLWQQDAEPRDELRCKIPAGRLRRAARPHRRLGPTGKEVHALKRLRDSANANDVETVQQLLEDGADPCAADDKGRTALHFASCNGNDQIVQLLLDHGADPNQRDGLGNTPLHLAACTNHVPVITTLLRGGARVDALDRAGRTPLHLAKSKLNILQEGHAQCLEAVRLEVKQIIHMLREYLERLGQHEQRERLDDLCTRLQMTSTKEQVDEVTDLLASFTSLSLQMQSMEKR
inactive: alvocidib -0.019 | Tubastatin A -0.095 | [1] 0.121 | defactinib 0.022 | [2] 0.042 | encorafenib 0.082 | [3] -0.147 | alisertib 0.006 | [4] -0.011 | gefitinib 0.002 | lapatinib 0.038 | pictilisib -0.008 | crizotinib 0.058 | [5] 0.01 | duvelisib 0.008 | gandotinib 0.049 | tozasertib -0.002 | doramapimod 0.044 | bafetinib -0.029 | [6] -0.007

ANXA5 (UniProt P08758)
inactive: alvocidib 0.04 | Tubastatin A 0 | [1] -0.023 | defactinib -0.002 | [2] -0.067 | encorafenib -0.016 | [3] 0.049 | alisertib 0.052 | [4] -0.009 | gefitinib 0.049 | lapatinib 0.005 | pictilisib -0.009 | crizotinib 0.046 | [5] 0.059 | duvelisib -0.028 | gandotinib -0.119 | tozasertib 0.019 | doramapimod 0.015 | bafetinib -0.018 | [6] -0.065

ACSL4 (UniProt O60488)
UniProt O60488, sequence (O60488 whole entry, looked up): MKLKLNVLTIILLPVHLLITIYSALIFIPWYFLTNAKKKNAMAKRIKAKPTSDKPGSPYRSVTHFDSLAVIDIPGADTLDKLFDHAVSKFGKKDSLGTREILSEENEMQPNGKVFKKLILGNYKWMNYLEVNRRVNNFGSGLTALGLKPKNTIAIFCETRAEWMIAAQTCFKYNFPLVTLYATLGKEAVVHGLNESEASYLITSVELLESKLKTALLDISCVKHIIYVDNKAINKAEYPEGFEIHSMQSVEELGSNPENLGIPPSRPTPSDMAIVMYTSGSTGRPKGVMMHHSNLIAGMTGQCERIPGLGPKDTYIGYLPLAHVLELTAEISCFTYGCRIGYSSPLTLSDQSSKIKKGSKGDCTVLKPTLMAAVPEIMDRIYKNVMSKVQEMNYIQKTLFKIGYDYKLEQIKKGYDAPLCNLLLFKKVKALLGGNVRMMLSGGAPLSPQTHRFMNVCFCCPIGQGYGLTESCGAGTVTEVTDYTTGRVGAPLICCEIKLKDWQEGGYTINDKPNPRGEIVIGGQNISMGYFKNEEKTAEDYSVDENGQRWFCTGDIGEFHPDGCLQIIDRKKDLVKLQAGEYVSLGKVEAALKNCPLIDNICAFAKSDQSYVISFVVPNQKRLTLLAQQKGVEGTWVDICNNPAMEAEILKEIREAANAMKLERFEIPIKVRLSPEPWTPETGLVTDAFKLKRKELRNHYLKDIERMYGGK
inactive: alvocidib 0.023 | Tubastatin A -0.06 | [1] 0.047 | defactinib 0.054 | [2] -0.034 | encorafenib 0.003 | [3] 0.073 | alisertib -0.017 | [4] 0.019 | gefitinib 0.014 | lapatinib 0.008 | pictilisib 0.028 | crizotinib -0.042 | [5] -0.016 | duvelisib 0.026 | gandotinib -0.065 | tozasertib 0.002 | doramapimod 0.025 | bafetinib -0.093 | [6] -0.003

ALDH1A1 (UniProt P00352)
inactive: alvocidib 0.06 | Tubastatin A -0.004 | [1] 0.004 | defactinib -0.007 | [2] -0.037 | encorafenib -0.009 | [3] -0.043 | alisertib 0.01 | [4] -0.001 | gefitinib -0.017 | lapatinib 0.002 | pictilisib -0.068 | crizotinib 0.004 | [5] 0.05 | duvelisib -0.023 | gandotinib -0.111 | tozasertib -0.006 | doramapimod -0.015 | bafetinib 0.061 | [6] -0.164

APAF1 (UniProt O14727)
inactive: alvocidib -0.006 | Tubastatin A -0.174 | [1] -0.026 | defactinib -0.015 | [2] 0.008 | encorafenib -0.017 | [3] 0.129 | alisertib -0.027 | [4] 0.061 | gefitinib 0.017 | lapatinib 0.022 | pictilisib -0.068 | crizotinib -0.09 | [5] -0.015 | duvelisib -0.011 | gandotinib -0.058 | tozasertib -0.025 | doramapimod 0.05 | bafetinib 0.02 | [6] 0.061

ANXA11 (UniProt P50995)
inactive: alvocidib -0.025 | Tubastatin A 0.017 | [1] 0.009 | defactinib -0.012 | [2] -0.019 | encorafenib -0.004 | [3] 0.027 | alisertib 0.015 | [4] -0.015 | gefitinib -0.014 | lapatinib -0.005 | pictilisib -0.008 | crizotinib 0.001 | [5] -0.044 | duvelisib -0.022 | gandotinib 0.008 | tozasertib 0.026 | doramapimod 0.012 | bafetinib -0.03 | [6] 0.039

AHCYL1 (UniProt O43865)
inactive: alvocidib 0.025 | Tubastatin A -0.096 | [1] 0.051 | defactinib 0.06 | [2] 0.037 | encorafenib 0.01 | [3] 0.009 | alisertib -0.041 | [4] -0.003 | gefitinib -0.012 | lapatinib -0.001 | pictilisib 0.008 | crizotinib -0.028 | [5] -0.012 | duvelisib 0.043 | gandotinib -0.067 | tozasertib -0.031 | doramapimod 0.013 | bafetinib -0.047 | [6] 0.001
